# Rows were chosen to be rich in hits. Some 4.1% of all compounds tested hit in one or more screens of this group.
# MITF TRPM1 inh = inhibitors of MITF-dependent TRPM1 promoter reporter, primary screen, cell-based, SK-MEL-5, single point, luciferase | actives 0.83% (n = 330,000) | SK-MEL-5 TRPM1 promoter luciferase, 24 h | inhibition, % at 12.5 µM;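 active means mean inhibition across replicates of 60% or more, whatever share of single replicates reaches that level; inconclusive means some that reach 60%, reason not given; inactive means mean inhibition across replicates below 60%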
# Peg3 prom inh = Peg3 promoter-driven luciferase inhibitors, primary screen, cell-based, HeLa, luciferase luminescence; actives 1.7% (n = 360,000); inhibition, % at 20 µM; HeLa PEG-Prom luciferase reporter, overnight;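 active means inhibition of at least 50% at 20 µM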
# EBV LMP1 NFkB = EBV LMP1-driven NF-kappaB luciferase reporter inhibitors, primary screen, cell-based, luminescence, single point; actives 0.69% (n = 350,000); LMP1-induced NF-kappaB luciferase reporter cells; inhibition, % at 12.5 µM; in the data active means inhibition above about 41%; inconclusive means no clear call, values can overlap the other calls;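 further: 0% = neutral control wells and 100% = reference inhibitor control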
# Shn3 inh set2 = reduction of Shn3 3'UTR firefly luciferase signal, primary screen, Schnurri-3 inhibitor project, cell-based, Clone20 osteoblasts, set 2 | Clone20 osteoblast Shn3 3'UTR firefly luciferase, 24 h | actives 0.52% (n = 360,000) | AID 588674, 2011 | inhibition, % at 12.5 µM;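 active means mean inhibition of at least 75% with every replicate also reaching 75%; inconclusive means mean inhibition at least 75% but some replicate below; inactive means mean inhibition below 75%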;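 further: 0% = median of neutral control wells and 100% = pilot-screen positive control compound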
# TWEAK Fn14 block = inhibitors of TWEAK-Fn14 signaling, primary screen, luciferase reporter cells, uHTS; TWEAK-stimulated Fn14 reporter cells, luciferase luminescence, 8 h; inhibition, % at 10 µM; actives 2% (n = 360,000); AID 1159606, 2016; in the data active means inhibition above about 50%
# TROY NFkB inh = inhibitors of TROY-driven NF-kB signaling, primary screen, Q293 LMP1-TROYcd cells, NF-kB luciferase, uHTS; Q293 LMP1-TROYcd NF-kB luciferase reporter, 4 h; inhibition, % at 10 µM; actives 0.98% (n = 360,000); AID 1347056, 2019;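 active means compounds whose plate-normalised and pattern-corrected inhibition of the luciferase reporter signal at the single screening dose is 50% or more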
# Starred values were filed as active, the others as inactive; ? = inconclusive; nt = no result shown.
SMILES,MITF TRPM1 inh,Peg3 prom inh,EBV LMP1 NFkB,Shn3 inh set2,TWEAK Fn14 block,TROY NFkB inh
C/C(=N\Nc1ncc(Cl)cc1Cl)c1ccccn1,95*,71*,85*,86*,92*,0
Cc1ccc(NC(=O)c2ncn(CCCN3CCN(c4ncccn4)CC3)n2)cc1C,2,-4,-5,2,3,10
NS(=O)(=O)c1ccc(NCc2c(F)cccc2Cl)cc1,5,0,-1,7,6,-48
Cc1ccc(C(=O)CSc2nnc3c4ccccc4nc(Cc4ccccc4)n23)cc1,-4,4,9,18,26,65*
Cc1ccccc1CSCC(=O)NC1CCCC1,-34,-38,-5,-22,-10,-3
Cc1nn(S(=O)(=O)c2ccccc2)c(C)c1Sc1ccc([N+](=O)[O-])cc1,-15,-3,-7,7,-9,6
CC1=C(O)c2ccccc2C(=O)C1=O,nt,20,nt,0,-4,0
CCCCCCn1c(=O)n2n(c1=O)[C@@H]1CN(S(=O)(=O)c3ccc(C)cc3)C[C@]1(O)[C@@H](OC(=O)Nc1cccs1)C2,nt,21,2,45,19,3
O=C(CN1C(=O)c2ccccc2S1(=O)=O)Nc1ncc(Cl)cc1Cl,38,58*,41*,39,75*,55*
COc1ccc(CNC(=O)c2c(C)oc3c2C(=O)c2ccccc2C3=O)cc1,104*,102*,13,76,99*,56*
COC(=O)CN1C(=O)N(c2ccccc2)C(N(O)C(=O)Nc2ccccc2)C1(C)C (centres undefined),-14,-9,-4,-48,0,-27
COc1cc(SC#N)ccc1N=Cc1c(C)[nH]n(-c2ccc(C)c(C)c2)c1=O,88*,100*,-383,?,24,30
CC(=O)c1ccc(NS(=O)(=O)Cc2ccc(Cl)cc2)cc1,-3,-6,-12,-19,37,63*
O=C(/C=C/c1ccc(O)c([N+](=O)[O-])c1)c1ccc2ccccc2c1,9,-45,?,-5,31,36
CSCC[C@H](NC(=O)c1ccc(OCC2CCCO2)cc1)c1nc2ccccc2[nH]1 (some centres undefined),0,-19,0,5,2,9
Clc1ccc(-n2ncc3c(NCC4CCCO4)ncnc32)cc1 (centres undefined),-48,-187,-15,-31,60*,37
O=C(O)c1cc(S(=O)(=O)Nc2ccc3c(c2)OCCO3)c(Cl)cc1Cl,13,20,23,38,91*,83*
O=[N+]([O-])c1ccc(O)c(/C=N/n2cnnc2)c1,-6,3,-2,-5,5,15
COc1ccc(C2=CSC3=NCCN23)cc1F,0,-3,2,-6,-6,54*
C=C1C(=O)OC2C1C(OC(=O)C(C)=CC)CC(=C)C1C(O)C3OC3(C)C21O (centres undefined),11,26,10,-21,7,12
O=C(CCl)Nc1cccc(S(=O)(=O)NC2=NCCCCC2)c1,76*,51*,-60,-14,0,4
CN(C)S(=O)(=O)c1ccc(C(=O)OCc2nnc(-c3ccccc3)o2)cc1,10,-20,4,-14,-9,-4
CCn1c(COc2ccccc2OC)nnc1SCC(=O)NC1CCCC1,4,-2,-4,10,24,4
CS(=O)(=O)Nc1cccc(C(=O)OCCCOc2ccc(F)cc2)c1,-4,13,2,-8,0,18
CCn1nnc2cc(C(=O)NCCc3ccccc3F)ccc21,-9,1,?,19,82*,31
O=C(NC(c1ccc(F)cc1)c1ccc2ccccc2n1)C1CCN(CCOc2ccc(Cl)cc2)CC1 (centres undefined),nt,96*,nt,2,6,22
O=C(NCc1ccccc1)C1(c2cccc(F)c2)CCCC1,-6,-2,2,10,-17,-4
O=S(=O)(Nc1nc2ccccc2nc1Cl)c1ccccc1C(F)(F)F,-2,-5,9,-16,50*,5
COc1ccc(-c2nsc3c(N4CCCC4)ncnc23)cc1,25,6,25,27,95*,66*
Cc1csc(CNc2ncnc3ccc(-c4ccc5c(c4)OCO5)cc23)c1,19,12,0,-7,17,4

# Screening data (PubChem BioAssay)
